# Source: PubChem BioAssay (Tox21)
# Where “and” joins values, the source holds several entries; their conditions need not be identical. Equal values may be shown once. Results filed as inconclusive are left out. Entries that show only a call come without a potency. Calls of active or inactive are those of the source. Unless noted, calls come from the whole dose curve; as a rule, active = well fitted curve in the direction sought with a large enough effect in the repeat runs; inconclusive = weak or mixed curves; inactive = no such curve, though single readings can be large; an effect the other way counts as inactive or inconclusive.
# Assays:
# [1] = qHTS assay to identify small molecule antagonists of the estrogen related receptor (ERR) signaling pathway from Tox21 library - cell viability counter screen (AID 1224834); note: nearly all actives have a fitted effect of over 30% in size; note: potency is the fitted concentration of half-maximal effect
# Method in brief: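 In this quantitative HTS format, ERR cells receive compounds in DMSO and are incubated for 17.5 h at 37 C. Live-cell protease activity is then detected with CellTiter-Fluor.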
# [2] = molecular target: Luciferin 4-monooxygenase (Photinus pyralis) (UniProt P08659); test: qHTS assay to identify small molecule inhibitors of firefly luciferase (AID 1224835); note: nearly all actives have a fitted effect of over 25% in size; note: potency is the fitted concentration of half-maximal effect
# Method in brief: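 Inhibition of purified Photinus luciferase is measured by luminescence. Substrate levels (D-luciferin, ATP) sit at their KM values. Each compound is tested in a concentration series.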
# [3] = qHTS assay to identify small molecule agonists of the constitutive androstane receptor (CAR) signaling pathway - cell viability counter screen (AID 1224836); note: nearly all actives have a fitted effect of over 45% in size; note: potency is the fitted concentration of half-maximal effect
# Method in brief: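 Cells were seeded and incubated 4 hrs. Compounds were added across 15 concentrations together with PK11195 at 0.75 uM final. Plates were incubated 23 hrs at 37 C. CellTiter-Fluor was added and fluorescence measured.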
# [4] = qHTS assay to identify small molecule antagonists of the constitutive androstane receptor (CAR) signaling pathway - cell viability counter screen (AID 1224837); note: nearly all actives have a fitted effect of over 45% in size; note: potency is the fitted concentration of half-maximal effect
# Method in brief: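 In quantitative HTS format, compounds at 15 concentrations were applied to HepG2 cells double-transfected with hCAR and CYP2B6-2.2kb under 50 nM CITCO stimulation; live-cell protease activity was read after 23 hr via CellTiter-Fluor.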
# [5] = qHTS assay to identify small molecule antagonists of the estrogen related receptor signaling pathway with the pleiotropic PPARgamma coactivator (PGC) from Tox21 10K library - cell viability counter screen (AID 1224840; active = well fitted cell-killing curve with a large enough effect in the repeat runs, not every such curve was filed as active; note: nearly all actives have a fitted effect of over 40% in size; note: potency is the fitted concentration of half-maximal effect)
# Method in brief: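 Viability counter screen, PGC/ERR cells: 17.5 h compound exposure at 37 C, CellTiter-Fluor fluorescence endpoint.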
# [6] = molecular target: Nuclear receptor subfamily 1 group I member 3 (Homo sapiens) (UniProt Q14994); test: qHTS assay to identify small molecule antagonists of the constitutive androstane receptor (CAR) signaling pathway (AID 1224838); note: nearly all actives have a fitted effect of over 40% in size; note: potency is the fitted concentration of half-maximal effect
# Method in brief: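 CITCO-stimulated (50 nM final) HepG2 cells stably transfected with hCAR and CYP2B6-2.2kb luciferase were exposed to compounds at 15 concentrations for 24 h at 37 C/5% CO2. A luciferase reagent was added and luminescence recorded after 30 min.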
# [7] = qHTS assay to identify small molecule antagonists of the estrogen related receptor signaling pathway with the pleiotropic PPARgamma coactivator (PGC) from Tox21 10K library (AID 1224841; call rule not given here; note: actives are mostly falling curves and most rising ones were filed inactive; nearly all actives have a fitted effect of over 50% in size; note: potency is the fitted concentration of half-maximal effect)
# Method in brief: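 In the PGC/ERR line, DMSO solutions of test chemicals are pin-delivered to 2,000 cells/well six hours after dispensing. Following eighteen hours' incubation, One-Glo reagent is added and luminescence recorded.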
# [8] = qHTS assay to identify small molecule agonists of the estrogen related receptor signaling pathway with the pleiotropic PPARgamma coactivator (PGC) from Tox21 10K library (AID 1224842); note: nearly all actives have a fitted effect of over 15% in size
# Method in brief: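 Luminescence from One-Glo (30 min, room temperature) measured after PGC/ERR cells had 18 h at 37 C with pinned compound (23 nL in DMSO). Cells had been seeded at 2,000 per well and pre-incubated 6 h.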
# [9] = molecular target: Nuclear receptor subfamily 1 group I member 3 (Homo sapiens) (UniProt Q14994); test: qHTS assay to identify small molecule agonists of the constitutive androstane receptor (CAR) signaling pathway (AID 1224839); note: nearly all actives have a fitted effect of over 15% in size; note: potency is the fitted concentration of half-maximal effect
# Method in brief: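 Cells were plated and incubated 4 hrs, then dosed with compounds at 15 concentrations. PK11195 was added to 0.75 uM final. After 24 hrs at 37 C, luciferase luminescence was measured.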
# Chain of Luciferin 4-monooxygenase (Photinus pyralis) (P08659 whole entry, looked up): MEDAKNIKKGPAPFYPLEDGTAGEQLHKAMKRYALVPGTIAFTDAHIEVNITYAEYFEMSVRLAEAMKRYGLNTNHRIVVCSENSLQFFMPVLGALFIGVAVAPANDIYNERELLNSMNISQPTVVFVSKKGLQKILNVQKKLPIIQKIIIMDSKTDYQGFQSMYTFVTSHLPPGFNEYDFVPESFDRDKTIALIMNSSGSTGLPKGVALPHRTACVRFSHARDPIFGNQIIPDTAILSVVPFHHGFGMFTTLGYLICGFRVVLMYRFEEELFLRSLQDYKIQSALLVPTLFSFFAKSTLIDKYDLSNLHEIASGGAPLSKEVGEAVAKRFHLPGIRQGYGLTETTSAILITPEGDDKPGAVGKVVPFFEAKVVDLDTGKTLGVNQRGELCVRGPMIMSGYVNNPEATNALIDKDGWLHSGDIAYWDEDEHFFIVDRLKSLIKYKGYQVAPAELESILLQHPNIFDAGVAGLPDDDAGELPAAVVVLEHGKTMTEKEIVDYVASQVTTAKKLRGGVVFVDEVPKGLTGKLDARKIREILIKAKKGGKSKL
# Chain of Nuclear receptor subfamily 1 group I member 3 (Homo sapiens) (Q14994 whole entry, looked up): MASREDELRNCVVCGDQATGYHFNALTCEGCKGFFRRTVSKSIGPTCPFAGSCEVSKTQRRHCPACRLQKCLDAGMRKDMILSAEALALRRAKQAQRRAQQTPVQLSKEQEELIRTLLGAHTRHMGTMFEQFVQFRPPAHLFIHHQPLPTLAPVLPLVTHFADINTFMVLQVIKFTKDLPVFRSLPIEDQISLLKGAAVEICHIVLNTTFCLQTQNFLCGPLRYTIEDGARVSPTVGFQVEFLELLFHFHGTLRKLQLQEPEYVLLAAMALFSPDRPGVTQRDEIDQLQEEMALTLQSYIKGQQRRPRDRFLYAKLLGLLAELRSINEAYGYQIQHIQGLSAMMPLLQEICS
Structure (SMILES),Potency [1],Potency [2],Potency [3],Potency [4],Potency [5],Potency [6],Potency [7],Potency [8],Potency [9]
C=C1CCC2CC1C2(C)C (configuration not stated),inactive,inactive,inactive,inactive,inactive,–,–,–,–
Oc1c(I)cc(I)c2cccnc12,29.8 µM (active),inactive,inactive,inactive,inactive,inactive,inactive,–,–
CC(C)=CCC/C(C)=C/CC/C(C)=C/C(=O)OCC(=O)[C@@]1(O)CC[C@H]2[C@@H]3CCC4=CC(=O)C=C[C@]4(C)[C@H]3[C@@H](O)C[C@@]21C,29.8 µM (active),inactive,inactive,inactive,inactive,inactive,16.8 µM (active),inactive,–
O=C1Cc2cc(Cl)ccc2N1,inactive,inactive,inactive,inactive,inactive,inactive,inactive,–,–
NC(=O)c1ccncc1,inactive,inactive,inactive,inactive,inactive,inactive,inactive,–,–
O=C(O)CCCCCCCCCCCBr,inactive,56.6 µM (active),inactive,inactive,inactive,inactive,inactive,inactive,–
CC(O)c1ccccc1 (configuration not stated),inactive,inactive,inactive,inactive,inactive,inactive,inactive,inactive,–
CCCCCCCCCCC(=O)O,inactive,57.1 µM (active),inactive,inactive,inactive,–,–,–,–
CC(C)(C)CC(=O)OCC(=O)[C@@]1(O)CC[C@H]2[C@@H]3CCC4=CC(=O)C=C[C@]4(C)[C@H]3[C@@H](O)C[C@@]21C,26.6 µM (active),inactive,inactive,inactive,inactive,inactive,23.7 µM (active),–,–
CC(=O)N/N=C/c1ccc([N+](=O)[O-])o1,inactive,inactive,inactive,inactive,–,inactive,inactive,inactive,–
C[C@@H]1CC(=O)NN=C1c1ccc(NN=C(C#N)C#N)cc1,18.8 µM (active) and 13.3 µM (active),5.49 µM (active) and 9.77 µM (active),11.9 µM (active),11.9 µM (active),26.6 µM (active) and 23.7 µM (active),21.1 µM (active),4.73 µM (active),–,–
CCCCN1CCCC1C(=O)Nc1c(C)cc(C)cc1C (configuration not stated),inactive,inactive,inactive,inactive,inactive,inactive,–,–,–
Cc1ccccc1S,inactive,inactive,inactive,inactive,inactive,inactive,–,–,–
O=C(/C=C/c1ccccc1)OCCc1ccccc1,inactive,4.48 µM (active),inactive,inactive,inactive,inactive,–,–,–
CCCCN(CCN(CCCC)C(=O)N1CCOCC1)C(=O)N1CCOCC1,inactive,inactive,inactive,inactive,inactive,inactive,–,–,–
c1ccc2sc(SN(C3CCCCC3)C3CCCCC3)nc2c1,inactive,inactive,inactive,inactive,inactive,inactive,–,–,–

Structure (SMILES),Potency [1],Potency [2],Potency [3],Potency [4],Potency [5],Potency [6],Potency [7],Potency [8],Potency [9]
O=C1c2ccccc2C(=O)C1c1ccc(Br)cc1,inactive,3.47 µM (active),inactive,inactive,inactive,inactive,inactive,–,–
Cc1ccc(Cl)c(Nc2ccccc2C(=O)O)c1Cl,inactive,inactive,inactive,inactive,inactive,–,–,–,–
O=C1c2ccccc2C(=O)c2c(O)c(O)cc(O)c21,30.6 µM (active),44.8 µM (active),inactive,inactive,–,inactive,inactive,inactive,–
CCCCCC#CC(=O)OC,inactive,inactive,inactive,inactive,inactive,inactive,inactive,inactive,–
O=C(O)C[C@H](NC(=O)OCc1ccccc1)C(=O)O,inactive,inactive,inactive,inactive,inactive,inactive,–,–,–
CCCCOc1ccc(OCCCN2CCOCC2)cc1,inactive,inactive,inactive,inactive,inactive,inactive,–,–,–
COc1ncnc(NS(=O)(=O)c2ccc(N)cc2)c1OC,inactive,inactive,inactive,inactive,inactive,inactive,inactive,inactive,–
O=C(OC(=O)c1ccccc1)c1ccccc1,inactive,inactive,inactive,inactive,inactive,–,–,–,–
CC(=O)OCCN(CCOC(C)=O)c1ccc(N=Nc2ccc([N+](=O)[O-])cc2C#N)cc1,48.6 µM (active),35.6 µM (active),inactive,inactive,48.6 µM (active),inactive,–,inactive,–
CC(CN(C)C)C(C)(O)Cc1ccc(Cl)cc1 (configuration not stated),inactive,inactive,inactive,inactive,inactive,inactive,inactive,inactive,–
O=C(O)CCC(=O)C(=O)O,inactive,inactive,inactive,inactive,inactive,–,–,–,–
C[C@]1(Cn2ccnn2)[C@H](C(=O)O)N2C(=O)C[C@H]2S1(=O)=O,inactive,inactive,inactive,inactive,inactive,–,–,–,–
C/C=C/C=C/C=O,inactive,inactive,inactive,inactive,inactive,inactive,inactive,inactive,–
Nc1nnc(-c2ccc([N+](=O)[O-])o2)o1,48.6 µM (active),inactive,30.6 µM (active),48.6 µM (active),–,–,–,–,inactive
C[C@@H]1CN(CCCn2c3ccccc3c3ccccc32)C[C@H](C)N1,29.8 µM (active),inactive,29.8 µM (active),26.6 µM (active),–,–,–,inactive,2.11 µM (active)
